Test results taken from PubChem BioAssay (NCATS).
Results filed as inconclusive are left out. A number with no mark means an inactive call. Calls follow the shape of the dose curve; as a rule, active = well fitted inhibition curve with a large enough effect; inconclusive = small, poorly fitted or top-dose-only effect; inactive = flat fitted curve, though single readings scatter.

target: Aldehyde dehydrogenase, mitochondrial (Homo sapiens) (UniProt P05091); assay: qHTS for Inhibitors of the Aldehyde Dehydrogenase Family (ALDH2) Primary screen (AID 2061308); conditions: ALDH2 enzyme inhibition qHTS, 1536-well; series mostly up to 56 µM; activity change, negative = inhibition: at the top concentration;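 also: plate controls were vehicle for no effect and reference inhibitor for full effect; nearly all actives have a fitted effect of over 55% in size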

| Compound | activity change, negative = inhibition |
| --- | --- |
| Cc1ccc(OCCn2c(CCNC(=O)NC3CCCCC3)nc3ccccc32)cc1 | -7.52% |
| Cc1ccc(NS(=O)(=O)c2cc3c(cc2Cl)NC(=O)CO3)cc1Cl | -3.02% |
| O=C1CCc2cc(S(=O)(=O)Nc3ccc(F)c(Cl)c3)ccc2N1 | 14% |
| COc1cccc(NC(=S)N2CCN(c3cc(C(F)(F)F)cc(C(F)(F)F)c3)CC2)n1 | 12.6% |
| CC(C)(C)OC(=O)NCCCNc1ncnc2ccc(-c3ccc4c(c3)OCO4)cc12 | 13.8% |
| Cc1cnc(N2CCC(C(N)=O)CC2)nc1-c1cccc(N(C)C)c1 | -20.3% |
| Cc1ccc(NS(=O)(=O)c2ccc3ccccc3c2)cc1C | -19% |
| CNc1oc(-c2ccc(-c3ccccc3)cc2)nc1C#N | -3.73% |
| Cc1cc(N[S+](=O)([O-])c2ccc(NC(=O)Cc3ccc4c(c3)CCO4)cc2)no1 | 6.6% |
| O=C(Nc1ccc(-c2nc3ccccc3[nH]2)cc1)c1ccc2ncccc2c1 | 5.73% |
| N#CN/C(=N\c1nnc(-c2ccncc2)s1)Nc1ccc(F)c(C(F)(F)F)c1 | -9.12% |
| Cc1csc(CNc2ncnc3ccc(-c4ccoc4)cc23)c1 | -4.11% |
| O=C(O)c1ccncc1Nc1nn(CCN2CCC(F)(F)CC2)c2ccc(F)cc12 | -11.7% |
| Cc1ccc(NS(=O)(=O)c2ccc3c(c2)N(C)C(=O)CO3)cc1C | 4.26% |
| CC12CCC3C1C(c1c(cc(O)c(C(=O)c4ccccc4)c1O)O2)C3(C)C (stereo not given) | 11.9% |
| Cc1ccccc1-c1ccc(=O)n(CC(=O)NCCc2ccccc2)n1 | 6.84% |
| C/C=C(/C)C(=O)O[C@H]1C=C(CO)C(=O)[C@H](OC(=O)/C(C)=C/CO)[C@H]1C(C)C | -10.3% |
| O=c1c2[nH]c3ccsc3c2cnn1Cc1ccccc1F | 8.26% |
| Cc1nc(N2CCOCC2)c2nc(-c3ccccc3)n(CCN(C)C)c2n1 | 13.2% |
| Cc1ccc(S(=O)(=O)Nc2cnccc2C(=O)Nc2nc(-c3ccccc3F)cs2)cc1 | 7.2% |

| Compound | activity change, negative = inhibition |
| --- | --- |
| Cc1ccc(OCCn2c(CCN(C)C(=O)C3CCCCC3)nc3ccccc32)cc1 | 4.43% |
| O=[N+]([O-])c1nccn1CO[C@@H](CO)[C@H](O)CO | 0.51% |
| COc1ccc(C2c3c(ncn(CCCc4ccccc4)c3=N)Oc3ccc4ccccc4c32)cc1OC (stereo not given) | 3.25% |
| O=C(OCC#CCSc1nnc(-c2ccc3ccccc3c2)o1)c1ccsc1 | -0.913% |
| Cc1ccc(S(=O)(=O)Nc2cnccc2C(=O)Nc2ccc(C#N)cc2)cc1 | 0.704% |
| Cc1ccc([S+](=O)([O-])n2cc(Cc3ccc(-c4ccccc4)cc3)c3ccccc32)cc1 | 7.14% |
| C[C@@H]1CN(S(=O)(=O)c2c(F)cccc2F)CCN1S(=O)(=O)c1ccc2c(c1)OCCO2 | 1.89% |
| COc1ccc(C2Nc3ccccc3C(=O)N2Cc2ccco2)cc1COc1c(C(C)C)cccc1C(C)C (stereo not given) | -5.17% |
| Cc1nc(NCc2ccccc2)c2nc(-c3ccccc3)n(CCCN3CCOCC3)c2n1 | -0.333% |
| N=c1c2c(ccn1-c1ccccc1)Oc1ccc3ccccc3c1C2c1ccccc1 (stereo not given) | -28.7% |
| COc1cccc(C(=O)Nc2ccc(-c3nc4ccccc4[nH]3)cc2)c1 | -17.2% |
| CC(C)(C)OC(=O)Cc1nnc(-c2cc3ccccc3[nH]2)s1 | -2.75% |
| COC(=O)C1=CO[C@@H](O[C@@H]2O[C@H](CO)[C@@H](O)[C@H](O)[C@H]2O)C2C1C(=O)C[C@H]2C (stereo not given in full) | 6.32% |
| N#CN1CCC(NC(=O)c2ccc(F)cc2)CC1 | 12.4% |
| O=C(OCC#CCSc1nnc(-c2cccc3ccccc23)o1)c1ccccc1F | 6.87% |
| FC(F)(F)c1ccccc1-c1nc(NCc2cccc3ccccc23)c2ccccc2n1 | -20.1% |
| Cc1cc(CNc2ncnc3ccc(-c4ccc5c(c4)OCO5)cc23)c(C)o1 | -10.3% |
| O=S(=O)(NCCCNS(=O)(=O)c1c(F)cccc1F)c1ccc2c(c1)OCCO2 | 5.64% |
| C[n+]1cc(C(O)(c2ccccc2)c2ccccc2)n2ccccc21 | 2.49% |
| CCCCN(C)C(=O)Cn1nc(-c2cccc(C)c2)ccc1=O | 17.6% |
